Records with an inconclusive call do not appear. Where a call stands in place of a potency, no number is given. Activity calls are given as the source filed them. The call rests on the fitted dose curve; in most records, active means well fitted inhibition curve with a large enough effect; inconclusive means small, poorly fitted or top-dose-only effect; inactive means no such curve, though single readings can be large or run the other way.

The first test concerns Zika virus NS2B-NS3 protease (unlinked complex). The test can be described thus: Primary screen GU Rhodamine qHTS for Zika virus inhibitors: Unlinked NS2B-NS3 protease assay (AID 1347159). Further: nearly all actives have a fitted effect of over 60% in size. Further: potency means the concentration at half of the fitted maximal effect. The following applies: Recombinant ZIKV NS2B-NS3 protease, Rhodamine110 substrate fluorescence; series mostly up to 107 µM. The method, boiled down: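 Noncovalent NS2B hydrophilic domain–NS3 protease domain complex (25 nM) preincubated 15 min at room temperature with compounds (up to 114 microM) in 10 mM Tris-HCl pH 8.0, 0.01% Tween 20; 1.5 microM Rhodamine110 substrate added, fluorescence change over 15 min fitted to Hill equation.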
In general terms: qHTS replaces the single test concentration by a dilution series.
For the molecule `CC1(C)C[C@H]2C3=CCC4[C@@]5(C)CC[C@H](O[C@H]6O[C@H](C(=O)O)[C@@H](O)[C@H](O)[C@H]6O[C@H]6O[C@H](CO)[C@@H](O)[C@H](O)[C@H]6O[C@@H]6O[C@H](CO)[C@@H](O)[C@H](O)[C@H]6O)[C@](C)(CO)C5CC[C@@]4(C)[C@]3(C)CC[C@@]2(C)[C@H](O[C@@H]2OC[C@H](O)[C@H](OC3O[C@H](CO)[C@@H](O)[C@H](O)[C@H]3O)[C@H]2O)[C@@H]1O` (some centres not stated), the activity change, negative = inhibition is 6.08% [at 19.1 µM] (inactive).

On to `CC(C)(O)c1ccc2c(c1)C(=O)CC1[C@](C)(CO)CCC[C@]21C` (some centres not stated), for which the Potency was 31.6 µM (active).

On to `CC1CCC2C(C)(C)C(O)CCC2(C)C12Cc1c(O)cc3c(c1O2)C(N)=NC3` (configuration not stated), for which the Potency entry is “inactive”.

For `O=C(c1ccc(F)cc1)C1CCN(CCn2c(=O)nc3n(c2=O)CCCC3)CC1`, the Potency entry was “inactive”.

In the case of `COc1cc(C)c(C(=O)O[C@H]2[C@@H](O)[C@H](n3ccc(=O)[nH]c3=O)O[C@@H]2CO)c(OC)c1`, the Potency entry was “inactive”.

Turning to `CC1(C(=O)O)CCCC2(C)C1CCC13CC(CCC21)C1(CO)OC31` (configuration not stated), the Potency entry was “inactive”.

Consider `COc1cc(C2Oc3c(O)cc(CCCO)cc3C2CO)ccc1O[C@H]1O[C@H](C)[C@@H](O)[C@H](O)[C@@H]1O` (some centres not stated), for which the Potency entry was “inactive”.

In the case of `O=C1CC(c2ccc([N+](=O)[O-])cc2)=NN1c1ccccc1`, the Potency was 39.8 µM (active).

For the molecule `C=C1CC2(C(=O)O)CC1CCC2C1(C)CCCC2(C)C(=O)OC(O)C21` (configuration not stated), the Potency entry is “inactive”.

Turning to `O=C(O[C@@H]1O[C@H](CO)[C@@H](O)[C@H](O)[C@H]1O)c1c(O)cc(O)cc1/C=C/c1ccccc1`, the Potency entry was “inactive”.

As to `CC(/C=C/C1(O)C(C)(C)CC(O)CC1(C)O)OC1OC(CO)C(O)C(O)C1O` (configuration not stated), the Potency result was “inactive”.

Turning to `CC(C)C1=CC2=CCC3[C@](C)(CCC[C@@]3(C)C(=O)O)C2CC1O` (some centres not stated), the Potency result is “inactive”.

Turning to `C(#Cc1cccc(CN2CCOCC2)c1)CCN1CCCCC1`, the Potency result is “inactive”.

Take `COc1ccc(/C=C/C(=O)O[C@@H]2[C@@H](OC(C)=O)[C@@H](OC(C)=O)[C@H](O[C@H]3[C@@H]4C=CO[C@@H](O[C@@H]5O[C@H](CO)[C@@H](O)[C@H](O)[C@H]5O)[C@@H]4[C@@]4(CO)O[C@@H]34)O[C@H]2C)cc1O`: the Potency result is “inactive”.

For the molecule `C[C@@H]1CC[C@]2(C)C(C[C@@H](O)[C@H](O)[C@]23CO3)[C@@]1(C)CCc1ccoc1` (some centres not stated), the Potency result was “inactive”.

A further test deals with Zika virus NS2B-NS3 protease (linked construct). The test can be described thus: Primary screen NINDS Rhodamine qHTS for Zika virus inhibitors (AID 1347160). Further: nearly all actives have a fitted effect of over 55% in size. The following applies: purified NS2B-NS3 protease, Rhodamine110 substrate fluorescence; series mostly up to 57.1 µM. The essentials:
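Purified linked NS2B-NS3 protease (NS2B hydrophilic domain joined to NS3 protease by flexible linker), 25 nM in 10 mM Tris-HCl pH 8.0, 0.01% Tween 20. Compounds titrated, 15 min preincubation at room temperature; 1.5 microM Rhodamine110 substrate, FITC fluorescence change over 15 min.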
As for `C=CC(C)(CC/C=C(\C)CC/C=C(\C)CC(O)/C=C(\C)C(=O)O)O[C@@H]1O[C@H](CO)[C@@H](O)[C@H](O)[C@H]1O[C@@H]1O[C@H](CO)[C@@H](O)[C@H](O)[C@H]1O` (some centres not stated), the Potency result is “inactive”.

Regarding `NC(=O)[C@H]1CCCCc2c1[nH]c1ccc(Cl)cc21`, the Potency result is “inactive”.

With `COc1cc2c(Nc3ccc(Cl)c(Cl)c3F)ncnc2cc1OCC1C[C@@H]2CN(C)C[C@@H]2C1` (some centres not stated), the Potency entry is “inactive”.

As to `O=C(/C=C/c1ccc(O)cc1)OC[C@H]1O[C@@H](OC(=O)/C=C/c2ccccc2)[C@H](O)[C@@H](O)[C@@H]1O`, the Potency entry was “inactive”.

Turning to `C=C1CCC2C(C)(COC3OC(COC(=O)CC(=O)O)C(O)C(O)C3O)CCCC2(C)C1CCC1=CCOC1=O` (configuration not stated), the Potency result is “inactive”.

Regarding `O=C(O)[C@H]1CCCC[C@H]1C(=O)N1CCc2ccccc2[C@H]1CN1C(=O)c2ccccc2C1=O`, the Potency entry is “inactive”.

In the case of `O=C(Nc1cccnn1)N1CCC(=Cc2cccc(Oc3ccc(C(F)(F)F)cn3)c2)CC1`, the Potency result is “inactive”.

As for `CN[C@@H]1[C@@H](O)[C@@H](O[C@@H]2[C@@H](O)[C@H](O[C@H]3O[C@H](CN)[C@@H](O)[C@H](O)[C@H]3O)[C@@H](N)C[C@H]2NC(=O)[C@@H](O)CN)OC[C@]1(C)O`, the Potency entry was “inactive”.

Consider `N#CCc1ccc(O)cc1O[C@@H]1O[C@H](CO)[C@@H](O)[C@H](O)[C@H]1O`, for which the Potency entry is “inactive”.

`COc1cc(C/C(=C/NC(C)=O)N(CC(=O)Cc2ccccc2)C(C)=O)cc2c1OCO2`: the Potency result is “inactive”.

For `CC(C)C1=CC2=CCC3[C@](C)(CCC[C@@]3(C)C(=O)O)C2CC1O` (some centres not stated), the Potency result is “inactive”.

Consider `C(#Cc1cccc(CN2CCOCC2)c1)CCN1CCCCC1`, for which the Potency entry was “inactive”.

(Values after PubChem BioAssay (NCATS).)
